The panel holds about 83,000 compounds, 20% with a hit somewhere; the sample as a whole holds those more often.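 Method: cells in 96-well plates; compound added at one concentration; 48 h incubation; percent growth measured; values under 10 scored active.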 Unmarked numbers belong to inactive results. Activity calls are given as the source filed them.
Each compound was assayed on U251 CNS (assay: NCI-60 one-dose screen, 48 h (100 = growth as untreated, 0 = no growth, -100 = all killed)). Conditions: 10 µM unless noted.

SMILES	growth
Cc1cc2c(cc1C)[n+](Cc1ccc3ccccc3n1)cn2Cc1ccc2ccccc2n1	7.2% (active)
CCOC(=O)c1sc(NC(=O)COc2cccc(/C=C3\Cc4ccc(Cl)cc4C3=O)c2)nc1C	99.4%
COc1ccc(/C=C/C(=O)c2cccc(NS(C)(=O)=O)c2)cc1	37.6%
CCOc1cc(/C=C/C(=O)CC(=O)/C=C/c2ccc(OC(=O)CNCCN(CC)CC)c(OCC)c2)ccc1OC(=O)CNCCN(CC)CC	-60.1% (active)
CC[C@@H](c1ccc(O)c(O)c1)[C@@H](CC)c1ccc(O)c(O)c1	89.9%
CCCCCc1c(C)[nH]c(/C=C2\N=C(c3ccc[nH]3)C=C2Oc2ccc(Cl)cc2)c1C	-94.9% [100 µM] (active)
O=C(O)C1CCN(S(=O)(=O)c2ccc(-c3ccccc3)cc2)CC1	104%
CCCCCN1C(=O)CCC1=O	99%
O=C(O)c1ccc(CNS(=O)(=O)c2ccc3ccccc3c2)cc1	106%
COc1cc(-c2nc3sc4c(c3c(=O)[nH]2)CCCCCC4)cc(OC)c1OC	25.8%
C/C(=C\CCc1ccoc1)CC/C=C(\C)CCCNc1ccc(F)cc1	94.2%
COc1ccc2nc(N/N=C(\C)c3ccccn3)cc(C)c2c1	-85.5% (active)
C/C(=C\CCc1ccoc1)CC/C=C(\C)CCCC1COC(=O)C1 (stereo not drawn)	95.6%
O=C(CNC(=O)c1cccc2ccccc12)Nc1ccccc1Cc1ccccc1	24.3% [5 µM]
NS(=O)(=O)c1ccc(-n2ncc3c(NC4CCCCC4)ncnc32)cc1	96.3%
COc1cc(/C=C/C(=O)CC(=O)/C=C/c2ccc(OC(=O)CCNC34CC5CC(CC(C5)C3)C4)c(OC)c2)ccc1OC(=O)CCNC12CC3CC(CC(C3)C1)C2	22.2%
C/C(=C\CCc1ccoc1)CC/C=C(\C)CCCN1CCSCC1	76.7%
COC(=O)[C@H]1[C@H]2C[C@@H]3c4[nH]c5cc(OC)ccc5c4CCN3C[C@H]2C[C@@H](OC(=O)/C=C/c2cc(OC)c(OC)c(OC)c2)[C@@H]1OC	17.4%
Cc1c2oc3c(C)ccc(C(=O)OC(C)C4NC(=O)C(C(C)C)N(C)C(=O)CN(C)C(=O)C5CCCN5C(=O)C(C(C)C)NC4=O)c3nc-2c(C(=O)OC(C)C2NC(=O)C(C(C)C)N(C)C(=O)CN(C)C(=O)C3CCCN3C(=O)C(C(C)C)NC2=O)c(N)c1=O (stereo not drawn)	14.8%
CC(C)=CCCC(C)c1ccc(C)c2c1OCN(CC1CCNCC1)C2 (stereo not drawn)	-2.5% (active)

SMILES	growth
Oc1ccccc1/C=N/N1CCCCCC1	120%
CC[n+]1c(/C=C/c2ccc(N3CCCC3)cc2)cccc1/C=C/c1ccc(N2CCCC2)cc1	-89.6% (active)
O=C1Nc2ccc(C(=O)O)c(O)c2C1=O	106%
CSc1nc2nc3c(c(-c4ccc(C)cc4)c2c(=O)[nH]1)CN(C)C/C3=C\c1ccc(C)cc1	91.2%
O=C(/C=C/c1cccc(O)c1)c1cccc(-n2cc(-c3ccccc3)[nH]c2=O)c1	-77% (active)
O=[N+]([O-])c1cc([N+](=O)[O-])c(N2CCCC2)cc1NN=C(c1ccc(O)cc1)c1ccc(O)cc1	68.5%
CC1=C([Se]CC(OC(=O)[C@@H](CSSC(C)(C)C)NC(=O)C(C)(C)C)C(=O)NCCCCCC(=O)OCc2ccccc2)C(=O)c2ccccc2C1=O (stereo partly drawn)	-37.5% (active)
C[N+]1(C)C2CC[C@@H]1CC(OC(=O)C(O)c1ccccc1)C2 (stereo partly drawn)	98.5%
O=C(O)CNC(=O)C1(N2C(=O)c3ccccc3C2=O)CCCC1	107%
c1ccc(COc2ccc(Nc3ncnc4c3cnn4-c3ccccc3)cc2)cc1	106%
Nc1ccccc1-c1ccn[nH]1	96.7%
C/C(=C\CCc1ccoc1)CC/C=C(\C)CCCN1CCOCC1	44.3%
O=C(NC1CCCCC1)c1ccc(Nc2ncnc3c2cnn3-c2ccccc2)cc1	40.2%
Cc1ccc(-c2csc(N)n2)cc1	92.9%
COC(=O)C1(NC(=O)CNC(=O)OCc2ccccc2)CCCC1	105%
C[C@]12CC[C@H](O)CC1=CC[C@@H]1[C@@H]2CC[C@]2(C)C(c3cccnc3)=CC[C@@H]12	67%
CC(C)C[C@H](NC(=O)/C=C/Cn1ccc2ccccc2c1=O)B(O)O	55.8%
COc1ccc(N2CCN(CC(=O)N3CCN(c4nnc(-c5ccccc5)c(-c5ccccc5)n4)CC3)CC2)cc1	46.7%
O=C(COc1ccc(/C=C2\Cc3ccccc3C2=O)cc1)c1ccc(Cl)cc1	93.7%

These compounds were tested on PC-3 prostate in the same assay as above. Conditions: 10 µM unless noted.

SMILES	growth
Cc1cc2c(cc1C)[n+](Cc1ccc3ccccc3n1)cn2Cc1ccc2ccccc2n1	-7.23% (active)
CCOC(=O)c1sc(NC(=O)COc2cccc(/C=C3\Cc4ccc(Cl)cc4C3=O)c2)nc1C	103%
CCOc1cc(/C=C/C(=O)CC(=O)/C=C/c2ccc(OC(=O)CNCCN(CC)CC)c(OCC)c2)ccc1OC(=O)CNCCN(CC)CC	-18.5% (active)
CC[C@@H](c1ccc(O)c(O)c1)[C@@H](CC)c1ccc(O)c(O)c1	75.5%
CCCCCc1c(C)[nH]c(/C=C2\N=C(c3ccc[nH]3)C=C2Oc2ccc(Cl)cc2)c1C	5.67% [100 µM] (active)
O=C(O)C1CCN(S(=O)(=O)c2ccc(-c3ccccc3)cc2)CC1	80.9%
CCCCCN1C(=O)CCC1=O	95.1%
O=C(O)c1ccc(CNS(=O)(=O)c2ccc3ccccc3c2)cc1	104%
COc1cc(-c2nc3sc4c(c3c(=O)[nH]2)CCCCCC4)cc(OC)c1OC	38%
C/C(=C\CCc1ccoc1)CC/C=C(\C)CCCNc1ccc(F)cc1	94.9%
COc1ccc2nc(N/N=C(\C)c3ccccn3)cc(C)c2c1	12.9%
C/C(=C\CCc1ccoc1)CC/C=C(\C)CCCC1COC(=O)C1 (stereo not drawn)	91.2%
O=C(CNC(=O)c1cccc2ccccc12)Nc1ccccc1Cc1ccccc1	31.6% [5 µM]
NS(=O)(=O)c1ccc(-n2ncc3c(NC4CCCCC4)ncnc32)cc1	92.9%
COc1cc(/C=C/C(=O)CC(=O)/C=C/c2ccc(OC(=O)CCNC34CC5CC(CC(C5)C3)C4)c(OC)c2)ccc1OC(=O)CCNC12CC3CC(CC(C3)C1)C2	21%
C/C(=C\CCc1ccoc1)CC/C=C(\C)CCCN1CCSCC1	84.3%
COC(=O)[C@H]1[C@H]2C[C@@H]3c4[nH]c5cc(OC)ccc5c4CCN3C[C@H]2C[C@@H](OC(=O)/C=C/c2cc(OC)c(OC)c(OC)c2)[C@@H]1OC	44.6%

SMILES	growth
Cc1c2oc3c(C)ccc(C(=O)OC(C)C4NC(=O)C(C(C)C)N(C)C(=O)CN(C)C(=O)C5CCCN5C(=O)C(C(C)C)NC4=O)c3nc-2c(C(=O)OC(C)C2NC(=O)C(C(C)C)N(C)C(=O)CN(C)C(=O)C3CCCN3C(=O)C(C(C)C)NC2=O)c(N)c1=O (stereo not drawn)	10.4%
CC(C)=CCCC(C)c1ccc(C)c2c1OCN(CC1CCNCC1)C2 (stereo not drawn)	59.4%
CC[n+]1c(/C=C/c2ccc(N3CCCC3)cc2)cccc1/C=C/c1ccc(N2CCCC2)cc1	-76.8% (active)
O=C1Nc2ccc(C(=O)O)c(O)c2C1=O	95.7%
CSc1nc2nc3c(c(-c4ccc(C)cc4)c2c(=O)[nH]1)CN(C)C/C3=C\c1ccc(C)cc1	98.5%
CC1=C([Se]CC(OC(=O)[C@@H](CSSC(C)(C)C)NC(=O)C(C)(C)C)C(=O)NCCCCCC(=O)OCc2ccccc2)C(=O)c2ccccc2C1=O (stereo partly drawn)	-20.8% (active)
C[N+]1(C)C2CC[C@@H]1CC(OC(=O)C(O)c1ccccc1)C2 (stereo partly drawn)	99.5%
O=C(O)CNC(=O)C1(N2C(=O)c3ccccc3C2=O)CCCC1	104%
c1ccc(COc2ccc(Nc3ncnc4c3cnn4-c3ccccc3)cc2)cc1	88.5%
Nc1ccccc1-c1ccn[nH]1	79.1%
C/C(=C\CCc1ccoc1)CC/C=C(\C)CCCN1CCOCC1	55.9%
O=C(NC1CCCCC1)c1ccc(Nc2ncnc3c2cnn3-c2ccccc2)cc1	53.3%
Cc1ccc(-c2csc(N)n2)cc1	91.2%
COC(=O)C1(NC(=O)CNC(=O)OCc2ccccc2)CCCC1	103%
CC(C)C[C@H](NC(=O)/C=C/Cn1ccc2ccccc2c1=O)B(O)O	79.1%
COc1ccc(N2CCN(CC(=O)N3CCN(c4nnc(-c5ccccc5)c(-c5ccccc5)n4)CC3)CC2)cc1	22%
O=C(COc1ccc(/C=C2\Cc3ccccc3C2=O)cc1)c1ccc(Cl)cc1	92.1%

Source: PubChem BioAssay (NCI)
